In PubChem BioAssay AID2540 (Sanford-Burnham Center for Chemical Genomics, 2010):
Among all 330,000 compounds or so, about 4,100 (1.2%) were called active. For the sample, actives were picked, then their nearest neighbours and some compounds at random. Values without a mark were called inactive. No stated cut-off is given here; in the data, active means inhibition above about 50%; inactive means the rest.

Each compound was assayed against Sentrin-specific protease 8 (Homo sapiens) (UniProt Q96LD8) (assay: blockers of human SENP8 peptidase activity – biochemical, luminescence, primary screen (AID 2540)). Details: purified SENP8, Z-RLRGG-aminoluciferin cleavage, at 10 µM, hits give high values.
Sequence of Sentrin-specific protease 8 (Homo sapiens) (Q96LD8 whole entry, looked up): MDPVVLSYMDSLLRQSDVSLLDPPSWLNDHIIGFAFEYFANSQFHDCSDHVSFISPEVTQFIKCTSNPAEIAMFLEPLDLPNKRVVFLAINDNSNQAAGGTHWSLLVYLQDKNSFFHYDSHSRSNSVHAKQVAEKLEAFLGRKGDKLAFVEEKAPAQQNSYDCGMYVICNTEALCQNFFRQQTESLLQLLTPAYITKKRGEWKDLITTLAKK

Compared with `CCOC(=O)C1CCN(S(=O)(=O)c2ccc3c(c2)N(C)C(=O)CC(=O)N3C)CC1`, `Cc1ccc(/C=C2/SC(=S)N(CCC(=O)NCCCN3CCOCC3)C2=O)cc1` is lower in inhibition: 2.4% for the first, -1.52% for the second.

Going from `Cc1cc(C)cc(-c2nnc(SCC(=O)NC3CC3)o2)c1` to `CCCCSc1nnc(-c2ccc(C)cc2)o1`, the inhibition rises from -2.18% to 33.5%.

First: Cc1nn(CC(=O)Nc2ccc(F)cc2)c(=O)c2ccccc12
Second: COc1ccc(S(=O)(=O)Nc2ccc(F)cc2)c(C)c1C
The inhibition of the first is lower: 1.21% for the first, 3.56% for the second.

Going from `Cc1ccc(-n2nc3ccc(NC(=O)/C=C/c4ccco4)cc3n2)cc1C` to `c1ccc(-n2nc3ccccc3n2)cc1`, the inhibition falls from 15.4% to -19.2%.

First: CCOc1c2ccc(C(=O)NC3CCCc4ccccc43)cc2nn1CC (stereo unspecified)
Second: CNC(=O)c1cc2c(ccc3ccccc32)oc1=N
The inhibition of the first is lower: -8.27% for the first, -3% for the second.

First: CC(=O)N1CC2(C)CN(C(C)=O)CC(C)(C1)C2=O
Second: CC(=O)N1CCN(C(=O)C2(NC(=O)Nc3ccc(C)cc3)CCCCC2)CC1
The inhibition of the first is lower: 1.73% for the first, 5.59% for the second.

First: CCCCOc1ccc(-c2ncc(C(=O)OCC)c(N)n2)cc1
Second: CCOc1ccc(-n2c(SCC(N)=O)nnc2-c2ccco2)cc1
The inhibition of the first is lower: -12.4% for the first, -1.84% for the second.

Compared with `N#Cc1ccc(OCc2nnc(-c3ccc([N+](=O)[O-])cc3)o2)cc1`, `COC(=O)C1=CN(c2ccc(F)c(F)c2)C=C(C(=O)OC)C1c1ccc([N+](=O)[O-])cc1` is lower in inhibition: 7.85% for the first, -9.67% for the second.

Going from `Cc1c(-c2ccccc2)n[nH]c1C(=O)N=Nc1c(O)[nH]c2ccccc12` to `COc1ccccc1C1CC(=O)n2c(nc(-c3ccccc3)c2-c2ccccc2)S1` (stereo unspecified), the inhibition falls from 21.6% to -4.43%.

Going from `Cc1ccccc1NS(=O)(=O)CCCCC(Cl)(Cl)Cl` to `CCN1C(=O)c2cccc3c(S(=O)(=O)Nc4ccccc4O)ccc1c23`, the inhibition falls from 7.88% to 6.13%.

First: CCOc1ccc(S(=O)(=O)N/N=C(\C)c2ccc(Cl)c(Cl)c2Cl)cc1
Second: CN(CC(=O)NCc1cccnc1)S(=O)(=O)c1cc(Cl)ccc1Cl
The inhibition of the first is lower: 1.79% for the first, 3.65% for the second.

Going from `CCN1C(=O)C(C(=O)NC(C)c2ccccc2)C2CC1(C)Oc1ccccc12` (stereo unspecified) to `C[C@@H](C(=O)Nc1ccc2ccccc2c1)[C@@H]1C[C@@]1(C)[C@@H](NC(=O)c1cccnc1)c1ccccc1`, the inhibition rises from 7.17% to 13.1%.

First: CSc1sc(C(=O)NC(=O)NCc2cccnc2)c(C)c1-c1ccon1
Second: COc1cccc(C(=O)NC(=O)Nc2nc(C)cc(C(F)(F)F)n2)c1
The inhibition of the first is higher: 4.14% for the first, -10.3% for the second.

First: O=C(Cn1cc(C(=O)C2CC2)c2ccccc21)Nc1ccccc1Cl
Second: N=c1oc2ccccc2cc1C(=O)NCc1ccccc1
The inhibition of the first is higher: 5.51% for the first, -17.9% for the second.

Compared with `O=C(COC(=O)c1ccc(O)cc1O)NNC(=O)c1cccs1`, `CCc1ccc(NC(=O)COC(=O)c2cccs2)cc1` is higher in inhibition: -4.38% for the first, 11.2% for the second.

First: COc1ccc(/C=C2\SC(=S)N(CC(=O)NNC(=O)c3ccncc3)C2=O)cc1
Second: COC(=O)c1ccc(/C=C/c2c(-c3ccc(OC)cc3)sc3ccccc23)cc1
The inhibition of the first is lower: -3.25% for the first, -2.53% for the second.

Compared with `CCOC(=O)C1=C(NC(=S)NC(=O)c2ccccc2)c2ccccc2CC1(C)C`, `CCOC(=O)c1ccc(NC(=O)c2c(NCc3ccccc3)[nH]c(=O)[nH]c2=O)cc1` is higher in inhibition: -5.5% for the first, 0.312% for the second.

First: COc1ccccc1NC(=O)COC(=O)CNC(=O)C1CCCCC1
Second: COC(=O)CNC(c1ccccc1Cl)c1cc(Br)ccc1NC(=O)CCN1CCOCC1 (stereo unspecified)
The inhibition of the first is higher: 8.04% for the first, -4.92% for the second.

First: COc1cc(/C=N/N=C(\N)c2nonc2N)cc(OC)c1OC
Second: COc1ccc(Br)cc1CN(C)CC(=O)Nc1cc([N+](=O)[O-])ccc1OC
The inhibition of the first is higher: -1.1% for the first, -6.64% for the second.

Going from `CN(C)c1nnnn1-c1ccc(Cl)cc1` to `CCOC(=O)c1ccc(Nc2cc(C)nc3nc(C)nn23)cc1`, the inhibition rises from 2.64% to 7.18%.

First: Cc1ccc2c(c1)NCC(C(=O)NC1CCC(C)CC1)O2 (stereo unspecified)
Second: Cc1ccc(/C=N/NC(=S)NC2CCCCC2)o1
The inhibition of the first is lower: -10.8% for the first, -5.05% for the second.

Compared with `Cc1ccc(/C=N/NC(=S)Nc2cccc(S(=O)(=O)N(C)C)c2)o1`, `O=C(Nc1cccc(Cl)c1)Nc1ccccc1NS(=O)(=O)c1cccs1` is higher in inhibition: 1.79% for the first, 11.3% for the second.

Going from `CN(CC(=O)NC1CCCC1)S(=O)(=O)c1cnc[nH]1` to `COc1ccc(-c2ccc(OC(=O)NC3CCS(=O)(=O)C3)cc2)cc1` (stereo unspecified), the inhibition falls from -8.57% to -13.5%.

First: O=C(NCCO)C(=O)NCC(c1ccc2c(c1)OCO2)N1CCN(c2ccc(F)cc2)CC1 (stereo unspecified)
Second: O=C(COc1ccc2c(c1)CCC2)N1CCN(c2ccc(F)cc2)CC1
The inhibition of the first is higher: -0.025% for the first, -17.5% for the second.

First: CC(=O)N1CC(C)c2scc(C)[n+]2-c2ccccc21 (stereo unspecified)
Second: O=C(O)CN1C(=O)CC(Cc2ccccc2)C1=O (stereo unspecified)
The inhibition of the first is lower: 0.506% for the first, 4.48% for the second.

Compared with `O=C(Nc1cc2c3c(c1)CC(=O)N3CCC2)c1ccccc1F`, `Cn1c(Cn2nnc3ccccc32)nnc1SCC(=O)c1ccccc1F` is lower in inhibition: 3.3% for the first, 0% for the second.

Compared with `Cc1ccc(C)c(NC(=O)CSc2nc3c(oc4ccccc43)c(=O)n2-c2ccccc2)c1`, `COc1ccc(CCNc2cc(N3CCN(C(=O)c4ccccc4OC)CC3)ccc2[N+](=O)[O-])cc1OC` is lower in inhibition: -0.496% for the first, -3.35% for the second.

Compared with `Cc1oc(-c2cccc(Cl)c2)[n+]([O-])c1C`, `Clc1ccc(-c2cc(C3CCNCC3)[nH]n2)c(Cl)c1` is higher in inhibition: -7.45% for the first, 0.621% for the second.

Going from `Cc1nn(C)cc1N1C(=O)c2cccc3c(N)ccc(c23)C1=O` to `CC(=O)c1cnn(-c2cc(Oc3ccc(F)cc3)ncn2)c1C`, the inhibition rises from 0.391% to 9.6%.

First: CC1=C2C(=O)OC(c3ccoc3)C2(C)CCC1 (stereo unspecified)
Second: CN1C(C(=O)NCc2ccco2)CC2Cn3c(nc4ccccc43)C21 (stereo unspecified)
The inhibition of the first is higher: -1.03% for the first, -18.3% for the second.

First: CC(C)C(=O)Nc1ccc(C(=O)NNC(=O)c2cccs2)cc1
Second: O=C(NN1C(=O)C2C3C=CC(O3)C2C1=O)c1ccccc1 (stereo unspecified)
The inhibition of the first is higher: -0.29% for the first, -0.512% for the second.

First: Cc1ccc(CCCOC(=O)C[N+]2(C)CCCCC2)cc1
Second: CC1(C)CC(N(Cc2ccccc2)C(=O)Cc2ccccc2)CCO1 (stereo unspecified)
The inhibition of the first is higher: 7.71% for the first, -3.89% for the second.

First: NC(=O)CC[C@@H]1NC(=O)[C@@H]2CCCN2C(=O)c2cc([N+](=O)[O-])cc(F)c2NCCC[C@@H](C(N)=O)NC1=O
Second: COc1ccc(-c2sc3ccccc3c2-c2ccc(OCCN3CCOCC3)cc2)cc1
The inhibition of the first is lower: -2.54% for the first, 8% for the second.

`CC[N+](C)(CC)CCC[n+]1c(-c2ccccc2)c2cc(N)ccc2c2ccc(N)cc21` was tested, and the inhibition was 96.5% (active).
With `CCC(=O)Nc1ccc2nn(-c3ccc(F)cc3)nc2c1` the inhibition was 63.6% (active).
With `CCOc1ccc(-c2nnc(-c3ccco3)o2)cc1` the inhibition was 73.3% (active).
In the case of `CCCCOc1ccc(-c2nnc(-c3ccco3)o2)cc1`, the inhibition was 64.8% (active).
`C=CCOc1ccc(/C=C2\SC(=S)N(CCC(=O)O)C2=O)cc1` was tested, and the inhibition was 97.6% (active).
With `Nc1ccc2nn(-c3ccc(Cl)cc3)nc2c1` the inhibition was 86.7% (active).
`Cc1ccc(/C=N/NC(=O)c2cc3ccccc3cc2O)o1` was tested, and the inhibition was 55.8% (active).
With `N=c1oc2ccccc2cc1C(=O)N/N=C/c1ccccc1` the inhibition was 86.5% (active).
In the case of `Oc1ccc(N=Nc2nccs2)c(O)c1`, the inhibition was 72.7% (active).
For `CCN1C(=O)c2cccc3c(N)ccc1c23`, the inhibition was 83.8% (active).
In the case of `CCc1ccc(NC(=O)C(=O)NNC(=O)c2cccs2)cc1`, the inhibition was 69.7% (active).
In the case of `CC1=NN(C(N)=S)C(=O)C1N=Nc1cc(Cl)ccc1Cl` (stereo unspecified), the inhibition was 70.4% (active).
`CCOC(=O)c1ccc(Nc2cc3ccccc3c(=O)[nH]2)cc1` was tested, and the inhibition was 64.2% (active).
With `Nc1ccc(N=Nc2ccccc2Cl)c(N)n1` the inhibition was 72.7% (active).
With `COc1ccc(N=C(C)c2sc3ccccc3c2O)cc1` the inhibition was 74% (active).
